In the supplement of paper PMC12645437, “Orthogonal IMiD-Degron Pairs Induce Selective Protein Degradation in Cells” (ACS Chemical Biology, 2025):
Whole data set: some 8,300 sequences, median “log2 fold change of degron read counts, EGFP-low vs EGFP+ sorted cells (limma voom), compound-induced degradation” near -1.1, cut for the highest 2% near 3.2. The full list was thinned out, with the highest values kept by preference.

Molecular target: T1, CRBN, Q96SW2
T1 chain: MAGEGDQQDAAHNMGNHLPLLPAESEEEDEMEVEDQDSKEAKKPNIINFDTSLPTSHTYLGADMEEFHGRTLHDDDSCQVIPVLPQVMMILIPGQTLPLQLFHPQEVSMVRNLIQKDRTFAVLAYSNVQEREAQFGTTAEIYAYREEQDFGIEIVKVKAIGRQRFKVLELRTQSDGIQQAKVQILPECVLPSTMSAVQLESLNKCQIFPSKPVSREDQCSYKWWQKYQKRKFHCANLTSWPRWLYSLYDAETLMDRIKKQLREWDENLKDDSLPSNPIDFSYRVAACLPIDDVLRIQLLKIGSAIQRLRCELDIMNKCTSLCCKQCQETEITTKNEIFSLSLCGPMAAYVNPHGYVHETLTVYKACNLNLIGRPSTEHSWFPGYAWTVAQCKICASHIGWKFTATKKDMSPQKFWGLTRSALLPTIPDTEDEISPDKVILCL
Assay: log2 fold change of degron read counts, EGFP-low vs EGFP+ sorted cells (limma voom), compound-induced degradation; higher = more compound-induced degradation of the degron-EGFP fusion; degrons are variants of IKZF1/3 zinc finger 2; compound dose not given here
Conditions: Jurkat, 18 h
Protocol: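 Pooled library of 8380 IKZF3 ZF2 degron mutants (positions 146-167 varied within the IKZF3 130-189 degron; only the varied core is printed, flanks not printed) fused to EGFP with IRES-mCherry, lentivirally expressed in Jurkat cells. mCherry+ cells were treated with one IMiD compound for 18 h (dose not stated) and FACS-sorted into EGFP-low and EGFP+ populations. Degron sequences were counted by NGS, and log2FC (EGFP-low vs EGFP+) was estimated by limma voom over 3 biological replicates.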

[1] = compound: compound 19 (5-tert-butyl-thalidomide)
[2] = compound: compound 22 (5-morpholino-thalidomide)
[3] = compound: compound 33 (diphenyl IMiD analogue)
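Note: pooled lentiviral library of zinc finger degron-EGFP fusions in mCherry-positive Jurkat cells, FACS-sorted after compound exposure, with degron abundance counted by next-generation sequencing.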

FHCPVCGAAFTQKGNLLRHIKL [46F_47H_49P_50V_52G_53A_54A_55F_67L_, Q9UKT9]
log2 fold change of degron read counts [1]: 2.96 | log2 fold change of degron read counts [2]: 2.4 | log2 fold change of degron read counts [3]: 2.16 | log2 fold change of degron read counts (compound: thalidomide): 0.942

FMCPVCGAAFTQKGNLLRHIKL [46F_47M_49P_50V_52G_53A_54A_55F_67L_, Q9UKT9]
log2 fold change of degron read counts [1]: 1.72 | log2 fold change of degron read counts [2]: 2.21 | log2 fold change of degron read counts [3]: 3.08 | log2 fold change of degron read counts (compound: thalidomide): 2.11

FVCPQCGAAFTQKGNLLRHIKL [46F_47V_49P_50Q_52G_53A_54A_55F_67L_, Q9UKT9]
log2 fold change of degron read counts [1]: -1.44 | log2 fold change of degron read counts [2]: 1.34 | log2 fold change of degron read counts [3]: 1.04 | log2 fold change of degron read counts (compound: thalidomide): 1.46

FGCPVCGAAFTQKGNLLRHIKL [46F_47G_49P_50V_52G_53A_54A_55F_67L_, Q9UKT9]
log2 fold change of degron read counts [1]: 3.32 | log2 fold change of degron read counts [2]: 2.34 | log2 fold change of degron read counts [3]: 2.97 | log2 fold change of degron read counts (compound: thalidomide): 1.29

FQCPVCGAAFTQKGNLLRHIKL [46F_47Q_49P_50V_52G_53A_54A_55F_67L_, Q9UKT9]
log2 fold change of degron read counts [1]: 2.54 | log2 fold change of degron read counts [2]: 3.1 | log2 fold change of degron read counts [3]: 2.52 | log2 fold change of degron read counts (compound: thalidomide): 3.69

FVCPVCGAAFTQKGNLLRHIKL [46F_47V_49P_50V_52G_53A_54A_55F_67L_, Q9UKT9]
log2 fold change of degron read counts [1]: 0.708 | log2 fold change of degron read counts [2]: 3.2 | log2 fold change of degron read counts [3]: 2.37 | log2 fold change of degron read counts (compound: thalidomide): 3.08

FICPVCGAAFTQKGNLLRHIKL [46F_47I_49P_50V_52G_53A_54A_55F_67L_, Q9UKT9]
log2 fold change of degron read counts [1]: -0.386 | log2 fold change of degron read counts [2]: 2.86 | log2 fold change of degron read counts [3]: 2.22 | log2 fold change of degron read counts (compound: thalidomide): 2.77

FQCPQCGAAFTQKGNLLRHIKL [46F_47Q_49P_50Q_52G_53A_54A_55F_67L_, Q9UKT9]
log2 fold change of degron read counts [1]: -0.422 | log2 fold change of degron read counts [2]: 1.04 | log2 fold change of degron read counts [3]: 0.683 | log2 fold change of degron read counts (compound: thalidomide): 3.27

FYCPQCGAAFTQKGNLLRHIKL [46F_47Y_49P_50Q_52G_53A_54A_55F_67L_, Q9UKT9]
log2 fold change of degron read counts [1]: 1.03 | log2 fold change of degron read counts [2]: 1.46 | log2 fold change of degron read counts [3]: 1.86 | log2 fold change of degron read counts (compound: thalidomide): -0.429

FWCPVCGAAFTQKGNLLRHIKL [46F_47W_49P_50V_52G_53A_54A_55F_67L_, Q9UKT9]
log2 fold change of degron read counts [1]: 3.13 | log2 fold change of degron read counts [2]: 3.69 | log2 fold change of degron read counts [3]: 2.44 | log2 fold change of degron read counts (compound: thalidomide): 1.11

FECPVCGAAFTQKGNLLRHIKL [46F_47E_49P_50V_52G_53A_54A_55F_67L_, Q9UKT9]
log2 fold change of degron read counts [1]: 2.1 | log2 fold change of degron read counts [2]: -0.445 | log2 fold change of degron read counts [3]: 2.32 | log2 fold change of degron read counts (compound: thalidomide): 3

FCCPVCGAAFTQKGNLLRHIKL [46F_47C_49P_50V_52G_53A_54A_55F_67L_, Q9UKT9]
log2 fold change of degron read counts [1]: 3.16 | log2 fold change of degron read counts [2]: 2.58 | log2 fold change of degron read counts [3]: 2.48 | log2 fold change of degron read counts (compound: thalidomide): 2.16

FFCPICGRMFTQKGNLLRHIKL [46F_47F_49P_50I_52G_53R_54M_55F_67L_, Q9UKT9]
log2 fold change of degron read counts [1]: 0.209 | log2 fold change of degron read counts [2]: -0.113 | log2 fold change of degron read counts [3]: 0.441 | log2 fold change of degron read counts (compound: thalidomide): -0.935

FHCNICGAQFTQKGNLLRHIKL [46F_47H_49N_50I_52G_53A_54Q_55F_67L_, Q9UKT9]
log2 fold change of degron read counts [1]: 0.655 | log2 fold change of degron read counts [2]: 1.29 | log2 fold change of degron read counts [3]: 1.05 | log2 fold change of degron read counts (compound: thalidomide): -0.181

FYCEICGRCFTQKGNLLRHIKL [46F_47Y_49E_50I_52G_53R_54C_55F_67L_, Q9UKT9]
log2 fold change of degron read counts [1]: 0.939 | log2 fold change of degron read counts [2]: 0.533 | log2 fold change of degron read counts [3]: 1.13 | log2 fold change of degron read counts (compound: thalidomide): -0.963

FKCEQCGAVFTQKGNLLRHIKL [46F_47K_49E_50Q_52G_53A_54V_55F_67L_, Q9UKT9]
log2 fold change of degron read counts [1]: -3.73 | log2 fold change of degron read counts [2]: -2.96 | log2 fold change of degron read counts [3]: -3.73 | log2 fold change of degron read counts (compound: thalidomide): -3.19

FKCNQCGAVFTQKGNLLRHIKL [46F_47K_49N_50Q_52G_53A_54V_55F_67L_, Q9UKT9]
log2 fold change of degron read counts [1]: -2.58 | log2 fold change of degron read counts [2]: -2.71 | log2 fold change of degron read counts [3]: -3.07 | log2 fold change of degron read counts (compound: thalidomide): -2.52

LCCNQCGFACTQKGNLLRHIKL [46L_47C_49N_50Q_52G_53F_54A_55C_67L_, Q9UKT9]
log2 fold change of degron read counts [1]: -1.66 | log2 fold change of degron read counts [2]: -2.13 | log2 fold change of degron read counts [3]: -1.86 | log2 fold change of degron read counts (compound: thalidomide): -1.41

FICNQCGRGFTQKGNLLRHIKL [46F_47I_49N_50Q_52G_53R_54G_55F_67L_, Q9UKT9]
log2 fold change of degron read counts [1]: -3.02 | log2 fold change of degron read counts [2]: -3.8 | log2 fold change of degron read counts [3]: -3.62 | log2 fold change of degron read counts (compound: thalidomide): -2.96

FVCNQCGRLFTQKGNLLRHIKL [46F_47V_49N_50Q_52G_53R_54L_55F_67L_, Q9UKT9]
log2 fold change of degron read counts [1]: -1.99 | log2 fold change of degron read counts [2]: -2.78 | log2 fold change of degron read counts [3]: -1.99 | log2 fold change of degron read counts (compound: thalidomide): -1.68

FACPVCGAAFTQKGNLLRHIKL [46F_47A_49P_50V_52G_53A_54A_55F_67L_, Q9UKT9]
log2 fold change of degron read counts [1]: 3.6 | log2 fold change of degron read counts [2]: 2.87 | log2 fold change of degron read counts [3]: 1.74 | log2 fold change of degron read counts (compound: thalidomide): 1.56

FWCDVCGAAFTQKGNLLRHIKL [46F_47W_49D_50V_52G_53A_54A_55F_67L_, Q9UKT9]
log2 fold change of degron read counts [1]: 2.61 | log2 fold change of degron read counts [2]: 3.37 | log2 fold change of degron read counts [3]: 1.17 | log2 fold change of degron read counts (compound: thalidomide): -0.68

FRCPVCGAAFTQKGNLLRHIKL [46F_47R_49P_50V_52G_53A_54A_55F_67L_, Q9UKT9]
log2 fold change of degron read counts [1]: 2.21 | log2 fold change of degron read counts [2]: 2.41 | log2 fold change of degron read counts [3]: 2.44 | log2 fold change of degron read counts (compound: thalidomide): 2.31

FYCDVCGAAFTQKGNLLRHIKL [46F_47Y_49D_50V_52G_53A_54A_55F_67L_, Q9UKT9]
log2 fold change of degron read counts [1]: 2.59 | log2 fold change of degron read counts [2]: 2.94 | log2 fold change of degron read counts [3]: 1.59 | log2 fold change of degron read counts (compound: thalidomide): -1.42

FVCDVCGAAFTQKGNLLRHIKL [46F_47V_49D_50V_52G_53A_54A_55F_67L_, Q9UKT9]
log2 fold change of degron read counts [1]: -0.53 | log2 fold change of degron read counts [2]: 1.92 | log2 fold change of degron read counts [3]: 0.755 | log2 fold change of degron read counts (compound: thalidomide): 1.42

FLCPVCGAAFTQKGNLLRHIKL [46F_47L_49P_50V_52G_53A_54A_55F_67L_, Q9UKT9]
log2 fold change of degron read counts [1]: 0.86 | log2 fold change of degron read counts [2]: 0.132 | log2 fold change of degron read counts [3]: 1.81 | log2 fold change of degron read counts (compound: thalidomide): 1.42

FVCNQCGARFTQKGNLLRHIKL [46F_47V_49N_50Q_52G_53A_54R_55F_67L_, Q9UKT9]
log2 fold change of degron read counts [1]: -2.15 | log2 fold change of degron read counts [2]: -2.17 | log2 fold change of degron read counts [3]: -1.37 | log2 fold change of degron read counts (compound: thalidomide): -0.598

FRCNQCGHEFTQKGNLLRHIKL [46F_47R_49N_50Q_52G_53H_54E_55F_67L_, Q9UKT9]
log2 fold change of degron read counts [1]: -3.26 | log2 fold change of degron read counts [2]: -3.83 | log2 fold change of degron read counts [3]: -3.1 | log2 fold change of degron read counts (compound: thalidomide): -2.88
